# Measurements from PubChem BioAssay (NCATS).
# Results filed as inconclusive are left out. Where a call stands in place of a potency, no number is given. Unmarked numbers belong to inactive results. Activity calls are given as the source filed them. The call rests on the fitted dose curve; in most records, active means well fitted inhibition curve with a large enough effect; inconclusive means small, poorly fitted or top-dose-only effect; inactive means no such curve, though single readings can be large or run the other way.
# Legend:
# [1] = system: Zika virus NS2B-NS3 protease (unlinked complex); assay: Primary screen GU Rhodamine qHTS for Zika virus inhibitors: Unlinked NS2B-NS3 protease assay (AID 1347159); further: nearly all actives have a fitted effect of over 60% in size
# Outline: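 Enzyme 25 nM in Tris-HCl pH 8.0 + 0.01% Tween 20; compounds up to 114 microM, 15 min RT dark; + Rhod110 substrate 1.5 microM; read t0 and 15 min; delta fluorescence → % inhibition → 4-parameter Hill fit.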
# [2] = system: Zika virus NS2B-NS3 protease (linked construct); assay: Primary screen NINDS Rhodamine qHTS for Zika virus inhibitors (AID 1347160); further: nearly all actives have a fitted effect of over 55% in size
# Outline: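 Enzyme (25 nM, linked NS2B-NS3) was preincubated 15 min with compound in 10 mM Tris-HCl pH 8.0, 0.01% Tween 20. Rhodamine110 substrate (1.5 microM) was then added and fluorescence read at start and after 15 min.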
SMILES,Potency [1],Potency [2],"activity change, negative = inhibition [1]","activity change, negative = inhibition [2]"
C=C1C(O)C[C@@H]2C(C(=O)O)=CO[C@@H](O[C@@H]3O[C@H](CO)[C@@H](O)[C@H](O)[C@H]3OC(=O)c3ccc(O)cc3)[C@H]12 (stereo partly specified),inactive,inactive,,
NC(=O)c1csc(C2OC(CO)C(O)C2O)n1 (stereo unspecified),inactive,inactive,,
CC(C)CNCc1ccc(-c2ccccc2S(=O)(=O)N2CCCC2)cc1,inactive,inactive,,
CC(=O)CC1CCC(C(C)C(=O)OCC(O)CO)O1 (stereo unspecified),inactive,inactive,,
O=C(OC1C=C(CO)C2C(OC3OC(CO)C(O)C(O)C3O)OC=CC12)c1ccc(O)cc1 (stereo unspecified),inactive,inactive,,
CC1(C)CC(=O)C2=C(C1)NC(=S)NC2c1cccc(O)c1 (stereo unspecified),inactive,inactive,,
CC1=C(COC2OC(CO)C(O)C(O)C2O)C(C(CO)C(=O)O)CC1 (stereo unspecified),inactive,inactive,,
C[C@@H]1O[C@@H](O[C@H]2[C@H](O)[C@@H](O)[C@H](O[C@H]3[C@H](O[C@H]4CC[C@@]5(C)C(=CC[C@@H]6C5CC[C@]5(C)[C@@H]7[C@H](C[C@@H]65)O[C@]5(CC[C@@](C)(CO[C@@H]6O[C@H](CO)[C@@H](O)[C@H](O)[C@H]6O)O5)[C@H]7C)C4)O[C@H](CO)[C@@H](O)[C@@H]3O)O[C@@H]2CO)[C@H](O)[C@H](O)[C@H]1O (stereo partly specified),inactive,inactive,,
CC[C@@H](N)CNc1ccnc(-c2cc(-c3cnn(C)c3)ccc2O)n1,inactive,inactive,,
COc1ccc(C2(O)c3ccccc3NC(=O)C2O)cc1 (stereo unspecified),inactive,inactive,,
Cc1ccc(S(=O)(=O)Cc2nc(-c3ccc(C(=O)NCc4cccnc4)cc3)oc2C)cc1,inactive,inactive,,
CC1=C(C)C(=O)OC(C(C)C2CCC3C4CC=C5CC(OC6OC(COC7OC(CO)C(O)C(O)C7O)C(O)C(O)C6O)CC(O)C5(C)C4CCC23C)C1 (stereo unspecified),inactive,inactive,,
C/C=C/C=C/C(=O)N1CC[C@]23c4ccccc4N[C@H]4N(C)c5cccc6c5[C@@]42CCN([C@H]6C2OC2(C)C)[C@H]13 (stereo partly specified),inactive,inactive,,
CC(C)CC1NC(=O)C(C)NC(=O)C(CC(C)C)OC(=O)CCCNC1=O (stereo unspecified),inactive,inactive,,
CC(C)(O)C1CCC(C)(C2CCC3(C)C4CCC5C(C)(C(=O)OC6OC(CO)C(O)C(O)C6O)C(O)CC(O)C56CC46CCC23C)O1 (stereo unspecified),inactive,inactive,,
C1CCC[C@H]2CCCN3CC[C@@H](CCCCCC[C@@H]4CCCN5CC[C@@H](CC1)O[C@@H]45)O[C@@H]23,,,-7.05% [at 0.23 µM],20.2% [at 0.092 µM]
c1cc(OCCCN2CCCCC2)ccc1CN1CCCCC1,inactive,inactive,,
C=C1C[C@]23C[C@H]1CC[C@H]2C1=C[C@H]2OC(=O)[C@@](C)([C@H]1[C@@H]3C(=O)O)[C@H]2O,inactive,inactive,,
C=C(C(=O)OC)C1C(O)CC2(C)C(=O)CCC(O)(CO)C2C1O (stereo unspecified),inactive,inactive,,
CCCOc1ccc(-c2nc(OC)c3ccccc3n2)cc1,inactive,inactive,,
O=C1C=CC(O)(/C=C/C(=O)OC[C@H]2O[C@@H](Oc3ccc(O)cc3)[C@H](O)[C@@H](O)[C@@H]2O)C=C1,inactive,inactive,,
CC#CC(=O)N1CCC[C@H]1c1nc(-c2ccc(C(=O)Nc3ccccn3)cc2)c2c(N)nccn12,inactive,inactive,,
C/C(=C\CC[C@@H](C)[C@H]1CC(O)[C@@]2(C)C3CC[C@H]4C(C)(C)[C@@H](OC5OCC(O)C(O)C5OC5OC(CO)C(O)C(O)C5O)CC[C@@]45C[C@@]35CC(O)[C@]12C)C(=O)O (stereo partly specified),inactive,inactive,,
Cc1cccc(-c2[nH]c(Cc3cccc(C(N)=O)c3)nc2-c2ccc3nccnc3c2)n1,inactive,inactive,,
C[C@@H]1CC[C@@]2(OC1)O[C@H]1C[C@H]3[C@@H]4CC=C5C[C@@H](O)CC[C@]5(C)[C@H]4CC[C@]3(C)[C@H]1[C@@H]2C,inactive,inactive,,
Cc1c2cc(c(C(=O)O)c1C)OC1OC(C(O)C(O)C1O)C(O)C(O)C1OC(O2)C(O)C(O)C1O (stereo unspecified),inactive,inactive,,
CCC(C)C(=O)O[C@H]1CCC=C2C=C[C@H](C)[C@H](CC[C@@H](O)C[C@@H](O)CC(=O)O)[C@H]21 (stereo partly specified),inactive,inactive,,
CC[C@]12C=CCN3CC[C@@]4(c5cc([C@@]6(C(=O)OC)C[C@H]7C[C@@H](C(C)(F)F)CN(Cc8c6[nH]c6ccccc86)C7)c(OC)cc5N(C)[C@H]4[C@@](O)(C(=O)OC)[C@@H]1OC(C)=O)[C@@H]32,inactive,inactive,,
